High-throughput results deposited in PubChem by National Center for Advancing Translational Sciences (NCATS).
The full list was thinned out, with hits kept by preference.
Giardia FBPA inh: blocks Giardia fructose-bisphosphate aldolase activity. Potency, µM (titrated, usually from 59.6 µM), actives largely listed as inhibitors. purified Giardia FBPA. 290,000 compounds, 0.71% hits. A8B2U2; further: nearly all actives have a fitted effect of over 55% in size
Target sequence (A8B2U2 whole entry, looked up): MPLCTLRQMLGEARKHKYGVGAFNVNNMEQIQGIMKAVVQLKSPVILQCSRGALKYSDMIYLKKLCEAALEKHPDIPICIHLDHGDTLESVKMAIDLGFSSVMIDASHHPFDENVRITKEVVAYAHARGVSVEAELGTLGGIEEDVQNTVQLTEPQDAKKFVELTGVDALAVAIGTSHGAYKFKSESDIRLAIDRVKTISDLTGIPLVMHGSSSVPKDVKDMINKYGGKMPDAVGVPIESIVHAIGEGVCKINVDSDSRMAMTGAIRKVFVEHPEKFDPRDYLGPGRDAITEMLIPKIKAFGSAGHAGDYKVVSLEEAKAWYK
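40 nM FBPA preincubated 10 min at RT with compound (up to 57.5 uM final), then substrate plus GAPDH/TPI/NAD/arsenate coupling and diaphorase/resazurin added. Fluorescence read after 20 min at RT, 525/598 nm.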
LmPK inhibitor: blocks Leishmania mexicana pyruvate kinase activity. purified LmPK, Kinase-Glo ATP luminescence, 1 h. 290,000 compounds, 0.37% hits. Potency, µM (doses to about 57.5 µM), most hits filed as inhibitors. AID 1721
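Purified LmPK (0.1 nM) converted ADP (0.1 mM) to ATP with PEP (0.5 mM) in imidazole buffer pH 7.2 with KCl and MgCl2, 1 h at room temperature. ATP was read by Kinase-Glo luminescence; data normalized to uninhibited and no-enzyme controls.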
Tb PYK inh: inhibitors of Trypanosoma brucei pyruvate kinase; Q57TT1; TbPYK enzyme, Kinase-Glo Plus ATP luminescence, 45 min; Potency, µM (top dose mostly 76.8 µM), actives largely listed as inhibitors; 410,000 compounds, 0.12% hits; further: nearly all actives have a fitted effect of over 50% in size
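Screened from lowest to highest concentration, compounds were pinned into TbPYK/substrate mixtures, and ADP (130 uM final) was added. Plates sat at room temperature for 45 min prior to Kinase-Glo Plus detection by luminescence.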
Cycloheximide cs: counter-screen for Shiga toxin inhibitors: cycloheximide protein synthesis inhibition. cell reporter, cycloheximide protein synthesis inhibition counterscreen. max response, %. 300,000 compounds, 12% hits. AID 2314; in the data active means max response mostly above about 13%, no sharp cut-off; inactive means mostly below about 14%; further: read at 38.3 µM for the half of the compounds with a filed dose
Shiga toxin inh: Shiga toxin inhibition; Vero cells, Shiga toxin protein synthesis inhibition reporter; AID 2315; 290,000 compounds, 9.2% hits; inhibition, % at 38.7 µM; in the data active means inhibition mostly above about 28%, no sharp cut-off; inactive means mostly below about 43%
Sm TGR block: inhibitors of Schistosoma mansoni thioredoxin glutathione reductase | AID 485364 | 360,000 compounds, 3% hits | Potency, µM (doses to about 114 µM), actives largely listed as inhibitors | purified TGR, DTNB reduction, TNB absorbance 405 nm; further: nearly all actives have a fitted effect of over 60% in size
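Kinetic colorimetric format: TGR-catalysed, NADPH-driven DTNB reduction monitored via TNB absorbance. Enzyme dispensed at 20 nM; compound exposure 15 min at room temperature before reaction start.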
Large screens that a line does not name were inactive. Unless noted, the call rests on the fitted dose curve; in most records, active means well fitted curve in the direction sought with a large enough effect; inconclusive means small, poorly fitted or top-dose-only effect, or another doubt; inactive means no such curve, though single readings can be large; an effect the other way counts as inactive or inconclusive.

O=[N+]([O-])c1ccccc1CN1CC=C(c2ccc(F)cc2)CC1	Giardia FBPA inh inconclusive, Cycloheximide cs 17, Shiga toxin inh 23
CC(C)c1nnc(NC(=O)c2ccc3c(c2)OCO3)s1	Cycloheximide cs 40, Shiga toxin inh 125 (no result: Sm TGR block)
N#C/C(=N\Nc1ccc(Cl)c(Cl)c1)C(=O)C1CC1	Cycloheximide cs 34.9
CC1(C)CC(=O)C(C=Nc2ccccc2C(=O)O)=C(O)C1	none
COc1ccccc1C1CC(c2ccc(NS(C)(=O)=O)cc2)=NN1C(=O)c1ccccc1 (configuration not stated)	none
CCN(CC)c1ccc(/C=N/OCC(=O)Nc2cccc(C)c2)cc1	none
c1ccc(CSc2ncnc3sccc23)cc1	Shiga toxin inh 52.4
CCOC(=O)N1CCN(Cc2nc3cc(NC(=O)c4ccco4)ccc3n2CC)CC1	Cycloheximide cs 22.9
COc1cccc(NC(=O)c2ccc3nc(C)sc3c2)c1	Cycloheximide cs 37.8, Shiga toxin inh 60.2
N#CCCn1cc(C(=O)N2CCCCC2)c(-c2cccc([N+](=O)[O-])c2)n1	none
COCCNc1nc2sc3c(c2c(=O)n1Cc1ccco1)CCCCC3	Cycloheximide cs 28, Shiga toxin inh 30
O=[N+]([O-])c1cc(Cl)cc(/C=N/Nc2nc3ccccc3s2)c1O	Cycloheximide cs 32.5, Shiga toxin inh 41.1
Cc1ccc(-c2cc(-c3ccc(F)cc3)nc(N)c2C#N)o1	Giardia FBPA inh inconclusive, Sm TGR block 5.62µM
Cc1cccc(C)c1OCCn1nnc2ccccc21	none
CCNC(=O)c1sc(-c2ccccc2)nc1C	Cycloheximide cs 45, Shiga toxin inh 66
CCc1cc2c(nc1CC)CCN(CC/C(C)=N/OCC[C@@H]1C=C[C@H](OC(C)=O)[C@H](COC(C)=O)O1)C2	none (no result: LmPK inhibitor, Tb PYK inh, Cycloheximide cs, Shiga toxin inh, Sm TGR block)
COc1ccc2oc(-c3ccc(O)cc3)cc(=O)c2c1	none (no result: LmPK inhibitor, Tb PYK inh, Cycloheximide cs, Shiga toxin inh, Sm TGR block)
CN1CCN(c2ncc3ncc(=O)n(C4CC4)c3n2)CC1	none (no result: LmPK inhibitor, Tb PYK inh, Cycloheximide cs, Shiga toxin inh, Sm TGR block)
Cc1nc(Nc2ccc(Cl)cc2)cc(-c2ccccc2)n1	none (no result: Giardia FBPA inh, LmPK inhibitor, Cycloheximide cs, Shiga toxin inh)
CC(=O)c1ccc(N2CCN(S(=O)(=O)c3cc4[nH]c(=O)c(=O)[nH]c4cc3C)CC2)cc1	Cycloheximide cs 19, Shiga toxin inh 24
C[C@H](NC(=O)N1CCn2c1nc1ccccc12)C(=O)NCc1ccccc1	none (no result: Giardia FBPA inh)
Cc1cc(C(=O)Cn2nc(C(=O)O)c3ccccc3c2=O)c(C)n1-c1ccc(F)cc1	Cycloheximide cs 48.7, Shiga toxin inh 154.6
Cc1ccc(Nc2nc(-c3ccc(F)cc3)cs2)nc1	Cycloheximide cs 53, Shiga toxin inh 77
C(=C\c1ccccc1)/C=N/Nc1nc2ccccc2s1	Cycloheximide cs 34, Shiga toxin inh 95, Sm TGR block inconclusive
COCCNC(=O)c1cc2c(c(-c3cccc(C#Cc4ccc(OC)c(OC)c4)c3)n1)[C@@H](CCO)N(S(=O)C(C)(C)C)C2 (some centres not stated)	none (no result: Giardia FBPA inh, LmPK inhibitor, Cycloheximide cs, Shiga toxin inh, Sm TGR block)
O=C(CN1C(=O)CC(c2ccc(F)cc2)=Nc2ccccc21)NCc1ccccc1Cl	none (no result: Giardia FBPA inh, LmPK inhibitor, Cycloheximide cs, Shiga toxin inh)
CCNc1ncc2nc(-c3cccs3)c(=O)n(Cc3cccc(OC)c3)c2n1	none (no result: LmPK inhibitor, Tb PYK inh, Cycloheximide cs, Shiga toxin inh, Sm TGR block)
O=[N+]([O-])c1ccc(N/N=C/c2ccccc2O)cc1	Cycloheximide cs 65, Shiga toxin inh 89
COC(=O)[C@@H]1CC2=CC(=O)CC[C@]2(C)[C@@]23O[C@@H]2C[C@@]2(C)[C@H](CC[C@@]24CCC(=O)O4)[C@@H]13	none (no result: LmPK inhibitor, Tb PYK inh, Sm TGR block)
O=C(NCc1ccco1)/C(=C\c1ccco1)NC(=O)c1cccs1	Sm TGR block 28.2µM
CCc1nc(SCC(=O)c2ccccc2)c2ccccc2n1	Sm TGR block 45µM
CCOc1ccc2nc(NC(=O)c3ccccn3)sc2c1	Giardia FBPA inh inconclusive, LmPK inhibitor inconclusive, Cycloheximide cs 24, Shiga toxin inh 45
CCC(=O)Nc1cccc(-c2cn3cccc(C)c3n2)c1	Cycloheximide cs 39, Shiga toxin inh 54
O=C(C1=C[C@H](c2ccc3c(c2)OCO3)C[C@H](OCCCCO)O1)N1CCN(Cc2ccccc2)CC1	Sm TGR block 25µM
COc1cccc(CN(C(=O)c2oc3cc(C)ccc3c2C)C2CCS(=O)(=O)C2)c1 (configuration not stated)	none (no result: Giardia FBPA inh, LmPK inhibitor, Cycloheximide cs, Shiga toxin inh)
Cc1ccccc1CS(=O)(=O)Cc1ccc(C(=O)NC2CCCCC2)o1	none
CC(=O)c1ccccc1OCCOc1ccccc1C(C)=O	none
Cc1ccc(Cl)cc1NC(=O)Cn1c(=O)n(CCCS(=O)(=O)C2CCCCC2)c(=O)c2ccccc21	none (no result: Giardia FBPA inh, LmPK inhibitor, Cycloheximide cs, Shiga toxin inh)
COc1ccc2oc(C(=O)Nc3ccccn3)c(C)c2c1	Cycloheximide cs 57, Shiga toxin inh 66
CCc1ccc(C(=O)COC(=O)c2cccnc2Cl)cc1	Cycloheximide cs 39, Shiga toxin inh 95
O=C(NCc1cccc(F)c1)C1CCN(c2nc3ccccc3nc2C(F)(F)F)CC1	none (no result: Giardia FBPA inh, LmPK inhibitor, Cycloheximide cs, Shiga toxin inh)
